# Results taken from paper PMC11006913.
# Substitutions are numbered along the chain they refer to.
# Key:
# Assay in all cases: PBM; 200 nM protein, PBS
# Settings in all cases: dsDNA, one strand shown
# HOXB4 [1] = target: HOXB4 (Homo sapiens, UniProt P17483 148-234)
# VENTX [2] = target: T1, VENTX (Homo sapiens, UniProt O95231 78-163, R121Q)
# T1 sequence: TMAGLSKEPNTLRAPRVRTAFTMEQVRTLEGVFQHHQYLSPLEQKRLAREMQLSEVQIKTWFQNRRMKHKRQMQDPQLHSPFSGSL
# HOXA4 [3] = target: HOXA4 (Homo sapiens, UniProt Q00056 201-287, W262R)
# Sequence of HOXA4 (Homo sapiens, UniProt Q00056 201-287, W262R) (Q00056 201-287 W262R): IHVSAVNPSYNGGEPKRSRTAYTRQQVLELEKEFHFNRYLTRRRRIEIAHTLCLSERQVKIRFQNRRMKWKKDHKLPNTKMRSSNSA
# PRRX1 [4] = target: PRRX1 (Homo sapiens, UniProt P54821 80-166, F113S)
# Sequence of PRRX1 (Homo sapiens, UniProt P54821 80-166, F113S) (P54821 80-166 F113S): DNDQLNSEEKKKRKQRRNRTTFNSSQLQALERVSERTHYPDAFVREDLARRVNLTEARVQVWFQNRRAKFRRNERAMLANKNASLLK
# VENTX [5] = target: T2, VENTX (Homo sapiens, UniProt O95231 78-163, Y115F)
# T2 sequence: T1 sequence with Y38F, Q44R
# HOXB6 = HOXB6 (Homo sapiens, UniProt P17509 132-218, K202E)
# Sequence of HOXB6 (P17509 132-218 K202E): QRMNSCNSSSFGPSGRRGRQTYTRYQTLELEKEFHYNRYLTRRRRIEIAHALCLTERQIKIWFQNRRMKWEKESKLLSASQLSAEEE
# HOXA2 = HOXA2 (Homo sapiens, UniProt O43364 129-215, R185T)
# Sequence of HOXA2 (O43364 129-215 R185T): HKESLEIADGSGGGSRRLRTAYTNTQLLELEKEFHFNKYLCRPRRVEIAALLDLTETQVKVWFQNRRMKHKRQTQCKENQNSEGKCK
# HOXA4 [6] = target: HOXA4 (Homo sapiens, UniProt Q00056 201-287, R217L)
# Sequence of HOXA4 (Homo sapiens, UniProt Q00056 201-287, R217L) (Q00056 201-287 R217L): as the sequence (Q00056 201-287 W262R) above, with R17L, R62W counted along it
# HOXB4 [7] = target: HOXB4 (Homo sapiens, UniProt P17483 148-234, V174I)
# Sequence of HOXB4 (Homo sapiens, UniProt P17483 148-234, V174I) (P17483 148-234 V174I): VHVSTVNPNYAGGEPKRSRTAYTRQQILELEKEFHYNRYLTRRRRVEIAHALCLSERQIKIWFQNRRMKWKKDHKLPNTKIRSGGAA
# MSX2 [8] = target: MSX2 (Homo sapiens, UniProt P35548 130-214, R199I)
# Sequence of MSX2 (Homo sapiens, UniProt P35548 130-214, R199I) (P35548 130-214 R199I): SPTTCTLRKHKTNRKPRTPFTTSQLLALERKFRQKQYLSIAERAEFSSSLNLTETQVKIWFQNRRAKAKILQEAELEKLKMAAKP
# PAX4 [9] = target: T3, PAX4 (Homo sapiens, UniProt O43316 9-242, R200Q)
# T3 sequence: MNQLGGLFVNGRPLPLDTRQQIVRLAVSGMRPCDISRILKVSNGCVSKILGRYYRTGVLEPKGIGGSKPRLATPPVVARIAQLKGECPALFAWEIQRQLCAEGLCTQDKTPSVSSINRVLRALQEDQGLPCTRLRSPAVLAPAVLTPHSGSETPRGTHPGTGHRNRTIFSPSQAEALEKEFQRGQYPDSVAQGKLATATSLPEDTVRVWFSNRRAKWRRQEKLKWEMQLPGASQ
# PAX4 [10] = target: T4, PAX4 (Homo sapiens, UniProt O43316 9-242, F177V)
# T4 sequence: T3 sequence with F169V, Q192R
# HOXA4 [11] = target: HOXA4 (Homo sapiens, UniProt Q00056 201-287)
# Sequence of HOXA4 (Homo sapiens, UniProt Q00056 201-287) (Q00056 201-287): as the sequence (Q00056 201-287 W262R) above, with R62W counted along it
# MSX2 [12] = target: MSX2 (Homo sapiens, UniProt P35548 130-214)
# Sequence of MSX2 (Homo sapiens, UniProt P35548 130-214) (P35548 130-214): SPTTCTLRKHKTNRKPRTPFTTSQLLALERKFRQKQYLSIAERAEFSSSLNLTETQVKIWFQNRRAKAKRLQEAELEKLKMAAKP
# PAX4 [13] = target: T5, PAX4 (Homo sapiens, UniProt O43316 9-242, F177Y)
# T5 sequence: T3 sequence with F169Y, Q192R
# MSX2 [14] = target: MSX2 (Homo sapiens, UniProt P35548 130-214, F161Y)
# Sequence of MSX2 (Homo sapiens, UniProt P35548 130-214, F161Y) (P35548 130-214 F161Y): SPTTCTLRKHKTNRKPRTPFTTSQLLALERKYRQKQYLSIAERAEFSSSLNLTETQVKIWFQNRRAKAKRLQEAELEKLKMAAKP
# VAX1 [15] = target: VAX1 (Homo sapiens, UniProt Q5SQQ9 86-172, T142I)
# Sequence of VAX1 (Homo sapiens, UniProt Q5SQQ9 86-172, T142I) (Q5SQQ9 86-172 T142I): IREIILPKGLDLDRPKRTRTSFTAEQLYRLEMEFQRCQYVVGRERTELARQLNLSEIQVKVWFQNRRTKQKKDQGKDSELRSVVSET
# HOXA4 [16] = target: HOXA4 (Homo sapiens, UniProt Q00056 201-287, W262F)
# Sequence of HOXA4 (Homo sapiens, UniProt Q00056 201-287, W262F) (Q00056 201-287 W262F): as the sequence (Q00056 201-287 W262R) above, with R62F counted along it
# PRRX1 [17] = target: PRRX1 (Homo sapiens, UniProt P54821 80-166)
# Sequence of PRRX1 (Homo sapiens, UniProt P54821 80-166) (P54821 80-166): as the sequence (P54821 80-166 F113S) above, with S34F counted along it
# VAX1 [18] = target: VAX1 (Homo sapiens, UniProt Q5SQQ9 86-172, K157R)
# Sequence of VAX1 (Homo sapiens, UniProt Q5SQQ9 86-172, K157R) (Q5SQQ9 86-172 K157R): as the sequence (Q5SQQ9 86-172 T142I) above, with I57T, K72R counted along it
# Sequence of HOXB4 (Homo sapiens, UniProt P17483 148-234) (P17483 148-234): as the sequence (P17483 148-234 V174I) above, with I27V counted along it
Sequence,binding signal (HOXB4 [1]),binding signal (VENTX [2]),binding signal (HOXA4 [3]),binding signal (PRRX1 [4]),binding signal (VENTX [5]),binding signal (HOXB6),binding signal (HOXA2),binding signal (HOXA4 [6]),binding signal (HOXB4 [7]),binding signal (MSX2 [8]),binding signal (PAX4 [9]),binding signal (PAX4 [10]),binding signal (HOXA4 [11]),binding signal (MSX2 [12]),binding signal (PAX4 [13]),binding signal (MSX2 [14]),binding signal (VAX1 [15]),binding signal (HOXA4 [16]),binding signal (PRRX1 [17]),binding signal (VAX1 [18])
GTTAATTA,"13.5 upbm affinity estimate (log intensity, higher = more binding, comparable within an allelic series)","12.5 upbm affinity estimate (log intensity, higher = more binding, comparable within an allelic series)","11 upbm affinity estimate (log intensity, higher = more binding, comparable within an allelic series)","12 upbm affinity estimate (log intensity, higher = more binding, comparable within an allelic series)","12.3 upbm affinity estimate (log intensity, higher = more binding, comparable within an allelic series)","10.2 upbm affinity estimate (log intensity, higher = more binding, comparable within an allelic series)","13.9 upbm affinity estimate (log intensity, higher = more binding, comparable within an allelic series)","13.2 upbm affinity estimate (log intensity, higher = more binding, comparable within an allelic series)","14.3 upbm affinity estimate (log intensity, higher = more binding, comparable within an allelic series)","13.1 upbm affinity estimate (log intensity, higher = more binding, comparable within an allelic series)","12.5 upbm affinity estimate (log intensity, higher = more binding, comparable within an allelic series)","10.9 upbm affinity estimate (log intensity, higher = more binding, comparable within an allelic series)","14.3 upbm affinity estimate (log intensity, higher = more binding, comparable within an allelic series)","14 upbm affinity estimate (log intensity, higher = more binding, comparable within an allelic series)","11.4 upbm affinity estimate (log intensity, higher = more binding, comparable within an allelic series)","13.6 upbm affinity estimate (log intensity, higher = more binding, comparable within an allelic series)","13.9 upbm affinity estimate (log intensity, higher = more binding, comparable within an allelic series)","13 upbm affinity estimate (log intensity, higher = more binding, comparable within an allelic series)","13.6 upbm affinity estimate (log intensity, higher = more binding, comparable within an allelic series)","13.9 upbm affinity estimate (log intensity, higher = more binding, comparable within an allelic series)"
ATTAATTA,"13.7 upbm affinity estimate (log intensity, higher = more binding, comparable within an allelic series)","12.8 upbm affinity estimate (log intensity, higher = more binding, comparable within an allelic series)","11.1 upbm affinity estimate (log intensity, higher = more binding, comparable within an allelic series)","12.2 upbm affinity estimate (log intensity, higher = more binding, comparable within an allelic series)","12.5 upbm affinity estimate (log intensity, higher = more binding, comparable within an allelic series)","10.4 upbm affinity estimate (log intensity, higher = more binding, comparable within an allelic series)","14 upbm affinity estimate (log intensity, higher = more binding, comparable within an allelic series)","13.4 upbm affinity estimate (log intensity, higher = more binding, comparable within an allelic series)","14.4 upbm affinity estimate (log intensity, higher = more binding, comparable within an allelic series)","13.4 upbm affinity estimate (log intensity, higher = more binding, comparable within an allelic series)","12.8 upbm affinity estimate (log intensity, higher = more binding, comparable within an allelic series)","11.1 upbm affinity estimate (log intensity, higher = more binding, comparable within an allelic series)","14.4 upbm affinity estimate (log intensity, higher = more binding, comparable within an allelic series)","14.2 upbm affinity estimate (log intensity, higher = more binding, comparable within an allelic series)","11.6 upbm affinity estimate (log intensity, higher = more binding, comparable within an allelic series)","13.8 upbm affinity estimate (log intensity, higher = more binding, comparable within an allelic series)","13.9 upbm affinity estimate (log intensity, higher = more binding, comparable within an allelic series)","13.1 upbm affinity estimate (log intensity, higher = more binding, comparable within an allelic series)","13.8 upbm affinity estimate (log intensity, higher = more binding, comparable within an allelic series)","13.8 upbm affinity estimate (log intensity, higher = more binding, comparable within an allelic series)"
ATTAATGA,"13.5 upbm affinity estimate (log intensity, higher = more binding, comparable within an allelic series)","12.2 upbm affinity estimate (log intensity, higher = more binding, comparable within an allelic series)","10.8 upbm affinity estimate (log intensity, higher = more binding, comparable within an allelic series)","11.2 upbm affinity estimate (log intensity, higher = more binding, comparable within an allelic series)","12.1 upbm affinity estimate (log intensity, higher = more binding, comparable within an allelic series)","10.3 upbm affinity estimate (log intensity, higher = more binding, comparable within an allelic series)","13.3 upbm affinity estimate (log intensity, higher = more binding, comparable within an allelic series)","12.9 upbm affinity estimate (log intensity, higher = more binding, comparable within an allelic series)","14.1 upbm affinity estimate (log intensity, higher = more binding, comparable within an allelic series)",–,"12.1 upbm affinity estimate (log intensity, higher = more binding, comparable within an allelic series)","10.6 upbm affinity estimate (log intensity, higher = more binding, comparable within an allelic series)","14.2 upbm affinity estimate (log intensity, higher = more binding, comparable within an allelic series)",–,"11.1 upbm affinity estimate (log intensity, higher = more binding, comparable within an allelic series)",–,"13.4 upbm affinity estimate (log intensity, higher = more binding, comparable within an allelic series)","12.2 upbm affinity estimate (log intensity, higher = more binding, comparable within an allelic series)","13.3 upbm affinity estimate (log intensity, higher = more binding, comparable within an allelic series)","13.3 upbm affinity estimate (log intensity, higher = more binding, comparable within an allelic series)"
ATAATTAT,"13.7 upbm affinity estimate (log intensity, higher = more binding, comparable within an allelic series)","11.9 upbm affinity estimate (log intensity, higher = more binding, comparable within an allelic series)","10.9 upbm affinity estimate (log intensity, higher = more binding, comparable within an allelic series)","11.7 upbm affinity estimate (log intensity, higher = more binding, comparable within an allelic series)","11.8 upbm affinity estimate (log intensity, higher = more binding, comparable within an allelic series)","10.3 upbm affinity estimate (log intensity, higher = more binding, comparable within an allelic series)","13.6 upbm affinity estimate (log intensity, higher = more binding, comparable within an allelic series)","12.7 upbm affinity estimate (log intensity, higher = more binding, comparable within an allelic series)","14.5 upbm affinity estimate (log intensity, higher = more binding, comparable within an allelic series)","12.9 upbm affinity estimate (log intensity, higher = more binding, comparable within an allelic series)","12.3 upbm affinity estimate (log intensity, higher = more binding, comparable within an allelic series)","10.9 upbm affinity estimate (log intensity, higher = more binding, comparable within an allelic series)","14.3 upbm affinity estimate (log intensity, higher = more binding, comparable within an allelic series)","14 upbm affinity estimate (log intensity, higher = more binding, comparable within an allelic series)","11.3 upbm affinity estimate (log intensity, higher = more binding, comparable within an allelic series)","13.6 upbm affinity estimate (log intensity, higher = more binding, comparable within an allelic series)","13.3 upbm affinity estimate (log intensity, higher = more binding, comparable within an allelic series)","12.1 upbm affinity estimate (log intensity, higher = more binding, comparable within an allelic series)","13.6 upbm affinity estimate (log intensity, higher = more binding, comparable within an allelic series)","13.3 upbm affinity estimate (log intensity, higher = more binding, comparable within an allelic series)"
